Screening data as filed in PubChem BioAssay.
Tg IFNy HTS: T. gondii growth inhibition with IFN-gamma, primary screen, cell-based. Toxoplasma gondii growth in IFN-gamma-treated host cells; hits give low values. activity change, negative = inhibition, % (test concentration not listed). 69,000 tested, 3.8% active. AID 1259416, 2018; in the data active = activity change below about -70%, passing the limit was not always enough;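 also: host cells are HeLa cells infected with Toxoplasma gondii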
The depositor's hits bear a star; i = inactive. Only a selection was taken, and hits are over-represented in it overall.

SMILES	Tg IFNy HTS
COc1cccc(N2CC3(CCN(c4cc(OC)ncn4)C3)CC2=O)c1 (stereo not drawn)	-15
CCCOC1CCCN(Cc2cc3cc(OC)ccc3[nH]c2=O)C1 (stereo not drawn)	-2
CCC(C)NC(=O)c1nc(-c2cccc(F)c2)n2c1CCCCC2 (stereo not drawn)	-98*
CCOc1ccccc1C(=O)Nc1ccc(S(=O)(=O)Nc2cc(C)on2)cc1	-28
COc1ccc2c(c1)CC(NCCCn1nc(C)nc1C)CC2 (stereo not drawn)	3
Cc1ccccc1NC(=O)c1c(O)c2cccnc2n(-c2cccc(F)c2)c1=O	-94*
CN1CCN(C)C2(CCN(C(=O)c3cc4c(Cl)cccc4[nH]3)CC2)C1	-17
CO[C@H]1CN(C)C(=O)c2cc(NC(=O)c3cnccn3)ccc2OC[C@@H](C)NC[C@H]1C	110
Cc1onc(-c2c(F)cccc2Cl)c1C1=NCCO1	11
CCN1CCOCC2(CCCN(C(=O)c3nn(C)c4ccccc34)C2)C1 (stereo not drawn)	-32
O=C(Cn1c(=O)cc(C(=O)N2CCCC2)c2ccccc21)N1CCN(c2ccccc2F)CC1	-49
COc1ccc(-n2c(=O)c(C(=O)Nc3ccc(C)c(F)c3)c(O)c3cccnc32)cc1	112
Cc1ccc(CC(=O)Nc2ccc(-c3nc(-c4ccccc4)co3)cc2)cc1	-9
CCN(CC)CC1CN(Cc2cnn(C)c2)Cc2nccn2C1 (stereo not drawn)	6
Cc1ccccc1NC(=O)C(=O)NCCc1sc(-c2ccc(Cl)cc2)nc1C	27
COc1cc(NC(=O)C2=C(C)C(=O)OC23CCN(S(C)(=O)=O)CC3)cc(OC)c1	94
Cc1onc(-c2ccc(Cl)cc2)c1-c1ccnc(SCC(=O)c2ccccc2)n1	-72*
O=C1NCC2(CCCN(C(=O)CCCCc3ccccc3)CC2)O1 (stereo not drawn)	-41
COc1cccc(C(=O)N2CCN(Cc3nc4ccccc4nc3C)CC2)c1	2
COc1ccc(OC)c(NC(=O)c2nc(Nc3ccc(C)cc3)c3ccccc3n2)c1	-45
Cc1cccc(-c2nnc(-c3nc(NCc4ccc(C)o4)c4ccccc4n3)o2)c1	-80*
COc1ccc(-c2nc(Cn3nnc(C(=O)Nc4ccc(Br)c(C)c4)c3C)c(C)o2)c(OC)c1	-3
COc1cccc(CNC(=O)c2nc(Nc3ccccc3)c3ccccc3n2)c1	-54
COc1ccc(-c2nc(CNS(=O)(=O)c3ccc(F)cc3)c(C)o2)cc1	33
CCS(=O)(=O)N1CCC2(CC1)OC(=O)C(C)=C2C(=O)Nc1cc(OC)ccc1OC	83
SMILES	Tg IFNy HTS
CCCc1nnc(NC(=O)C2CC(=O)N(CCc3c[nH]c4ccc(Cl)cc34)C2)s1 (stereo not drawn)	-91*
Cc1ccc(-c2nc(CN3C(=O)C(O)(c4ccccc4)c4ccccc43)c(C)o2)cc1 (stereo not drawn)	-65
COCCN1C(=O)CCc2cc(NC(=O)c3c(F)cccc3Cl)ccc21	29
Cc1ncsc1CCN(C)Cc1ccc(CO)o1	8
CSC1SCC2C(=O)N(C)C(C(C)C)C(=O)OCC(NC(=O)c3cnc4ccccc4n3)C(=O)NC(C)C(=O)N(C)C1C(=O)N(C)C(C(C)C)C(=O)OCC(NC(=O)c1cnc3ccccc3n1)C(=O)NC(C)C(=O)N2C (stereo not drawn)	-77*
N#C[C@@H]1[C@@H](c2ccccc2-c2cccc(F)c2)[C@H](CO)N1C(=O)NC1CCCCC1	11
CSc1ccc(C(=O)C2CCCN(C(=O)c3n[nH]c(=O)c4ccccc34)C2)cc1 (stereo not drawn)	8
Cc1ccc(-c2nc(CN3CCN(C(=O)Nc4ccccc4C(F)(F)F)CC3)c(C)o2)cc1	-16
Cc1ccc(-c2nccn2Cc2nncn2C2CCCCC2)o1	-39
COc1nn(C)c2c1CCCN(S(=O)(=O)c1cccc(C)c1)C2	-2
CCN1CC[C@@H]2Oc3ccccc3S(=O)(=O)N(CC3CC3)[C@@H]2CC1	2
CN(C)CC/C=C1/c2ccccc2COc2ccc(CC(=O)O)cc21	-2
Cc1ccc(-c2nc(CCNC(=O)C(=O)Nc3cccc(Cl)c3)cs2)cc1	73
Cc1ccc(SCCNS(C)(=O)=O)cc1	3
CC(Oc1ccccc1-c1ccc(-c2ccn[nH]2)cc1)C(N)=O (stereo not drawn)	13
COc1ccccc1Nc1nc(-c2nnc(-c3cccc(C)c3)o2)nc2ccccc12	-86*
CC1CCN(S(=O)(=O)c2ccc3c(c2)CCC(=O)N3CC(=O)NCCN2CCOCC2)CC1	31
CC(C)Nc1n[nH]c2nc(C3CCN(C(=O)C(C)C)CC3)cc(C(F)(F)F)c12	-65
CC(C)c1cc(-c2n[nH]c(=O)n2-c2ccc3c(ccn3C)c2)c(O)cc1O	-79*
Cc1ccc(NS(=O)(=O)c2ccc3[nH]c4c(c3c2)CCCCC4)nc1	26
Cn1nc2c(c1C(=O)Nc1ccc(N3CCCCC3)c(F)c1)CCCC2	-95*
COc1cccc(NC(=O)N2CCC3(CC2)Nc2cc(OC)ccc2-n2cccc23)c1	i
CNC(=O)c1cccc2cc(Oc3ccnc4cc(OCC5(N)CC5)c(OC)cc34)ccc12	-8
COCc1cc(CN2CCCN(c3ccccc3)CC2)ccc1OC	11
Cc1cccc(NC(=O)N2CCC3(CC(=O)N(c4cccc(F)c4)C3)C2)c1 (stereo not drawn)	1
SMILES	Tg IFNy HTS
N#Cc1ccc(-c2ccc([C@@H]3[C@@H]4CN(Cc5cocn5)C[C@H]3N4)cc2)cc1	-46
CCOc1ccc(NC(=O)CN2C(=O)CCc3cc(S(=O)(=O)N4CCC(C)CC4)ccc32)cc1	-26
COc1ccc(-c2cc(N)nc3[nH]ccc23)cc1C	-78*
COc1cccc(N(Cc2nc(-c3ccc(OC(C)C)cc3)oc2C)S(=O)(=O)c2ccccc2)c1	-36
O=C(NNc1nc2cc(F)ccc2n2cccc12)c1cnccn1	-81*
O=S(=O)(c1ccc2c(c1)CCCC2)N1CCC2(CC1)NCCN=C2NCc1ccc2c(c1)OCO2	-34
COc1ccc(C(=O)c2ccc(C)cc2)c(O)c1	98
COc1cccc(-c2ccc3c(c2)O[C@@H](CN(C)Cc2cccnc2)[C@@H](C)CN([C@H](C)CO)S3(=O)=O)c1	30
C[C@@H]1COC(Nc2ccc3ncnc(Nc4ccc(OCc5nccs5)c(Cl)c4)c3c2)=N1	-73*
N#Cc1c(C(F)(F)F)cc(-c2ccccc2)nc1SCc1ccc(Br)cc1	65
O=C(Nc1ccccc1)c1ccccc1O	-18
CCOc1ccccc1-c1nc(Cc2nc(-c3ccc(OC)cc3)oc2C)no1	-93*
Cc1ncc(-c2ccccn2)c(CCNC(=O)C(C)C)n1	17
CCN1c2cc(C)ccc2-n2cccc2C12CCN(C(=O)Nc1ccc(Br)cc1F)CC2	83
Cc1ccc(F)cc1NC(=O)c1c(O)c2cccnc2n(-c2cccc(F)c2)c1=O	-27
COc1ccccc1-c1nc(Cn2nnc(-c3nc(-c4cccnc4)no3)c2C)c(C)o1	-3
COc1ccc(-c2nn3c(Cn4nnc5ccccc54)nnc3s2)cc1	7
Cn1ccc2c(-c3ccccc3C(N)=O)ccnc21	8
O=C(Cn1ncc2c(N3CCN(c4ccccn4)CC3)ncnc21)Nc1cccc(Cl)c1	-50
